# Sampled rows, rich in hits. Any-hit rate of the full collection: about 0.81%.
# COUP-TFII inh: blocks human COUP-TFII nuclear receptor; HEK293T NGFI-A luciferase reporter, luminescence; inhibition, % at 8.6 µM; 370,000 tested, 0.7% active; AID 686940;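 active = inhibition above a per-plate cutoff, mean inhibition of test wells between control levels plus 3 SD, cut at about 38% in these data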;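 note: cells cotransfected with COUP-TFII expression vector driving the NGFI-A reporter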
# NR5A2 inv ag: inverse agonists of human LRH-1 (NR5A2); AID 602396; inhibition, % at 3.6 µM; HEK293T StAR-luciferase reporter, LRH-1 transfected, 24 h; O00482; 360,000 tested, 0.13% active;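 active = inhibition above the mean inhibition of all tested compounds plus 3 SD, cut at about 73% in these data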
# Target sequence (O00482 whole entry, looked up): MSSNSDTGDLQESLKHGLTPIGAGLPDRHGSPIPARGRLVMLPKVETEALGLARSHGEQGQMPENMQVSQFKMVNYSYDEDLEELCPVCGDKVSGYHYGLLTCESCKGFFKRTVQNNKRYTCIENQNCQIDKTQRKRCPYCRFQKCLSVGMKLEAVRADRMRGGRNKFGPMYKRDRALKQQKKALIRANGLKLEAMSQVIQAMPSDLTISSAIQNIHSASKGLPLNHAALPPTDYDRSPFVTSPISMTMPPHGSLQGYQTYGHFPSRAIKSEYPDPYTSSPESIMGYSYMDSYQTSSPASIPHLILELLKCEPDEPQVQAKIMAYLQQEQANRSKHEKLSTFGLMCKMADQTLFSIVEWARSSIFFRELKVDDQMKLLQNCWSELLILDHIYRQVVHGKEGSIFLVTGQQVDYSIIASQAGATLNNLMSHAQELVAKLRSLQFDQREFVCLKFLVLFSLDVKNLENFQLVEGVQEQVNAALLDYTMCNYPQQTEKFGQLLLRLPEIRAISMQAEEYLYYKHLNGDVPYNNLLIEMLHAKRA
# SRC3 inh: inhibits human SRC3 coactivator; Q9Y6Q9; HEK293 GAL4-SRC3 luciferase reporter, luminescence; inhibition, % at 3.6 µM; 360,000 tested, 0.17% active; AID 588352;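 active = inhibition above a per-campaign cutoff, the mean of all compounds plus 3 SD, cut at about 60% in these data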;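 note: higher means less SRC3-driven luciferase light from the GAL4 reporter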
# SRC2 inh: human SRC2 (NCOA2) inhibition | Q15596 | HEK293 GAL4-SRC2 luciferase reporter, luminescence | inhibition, % at 9 µM | 370,000 tested, 0.17% active | AID 651957;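 active = inhibition above the mean inhibition of all tested compounds plus 3 SD, set per campaign, cut at about 52% in these data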
# NCOA1 inh: human NCOA1 inhibition; HEK293 GAL4-SRC1 luciferase reporter, luminescence; Q15788; 360,000 tested, 0.12% active; inhibition, % at 3.6 µM; AID 588354;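 active = inhibition above the campaign mean plus 3 SD, with each screening campaign given its own cutoff, cut at about 60% in these data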
# VP16 Luc counter: counter-screen for COUP-TFII antagonists: inhibitors of VP16. 2,500 tested, 25% active. AID 687007. HEK293 Gal4-VP16 luciferase reporter, luminescence. inhibition, % at 8.5 µM. shares compounds with COUP-TFII inh; in the data active = inhibition above about 13%
# NR2F2 inh conf: COUP-TFII (NR2F2) inhibition, confirmation assay; shares compounds with COUP-TFII inh; HEK293 NGFI-A luciferase reporter, luminescence; inhibition, % at 8.5 µM; 2,500 tested, 45% active; AID 687008;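 active = mean inhibition over three repeats above a set limit taken from the earlier primary screen, cut at about 38% in these data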
# Numbers stand for hits; . = inactive; / = no result given.
SMILES,COUP-TFII inh,NR5A2 inv ag,SRC3 inh,SRC2 inh,NCOA1 inh,VP16 Luc counter,NR2F2 inh conf
CNc1nc(-c2ccc(OC)cc2)c(-c2ccc(OC)cc2)s1,40.8,.,.,.,.,.,.
CC(=O)c1cc(CN2C(=O)c3ccccc3C2=O)cs1,.,.,.,.,.,/,/
Cc1ccc(C(=O)N(Cc2nc3ccccc3c(=O)[nH]2)C2CCCC2)cc1,.,.,.,.,.,/,/
COc1ccc(NS(=O)(=O)c2ccc(-c3cnc(C4CC4)o3)cc2)cc1OC,56.4,.,.,.,.,.,49.7
Cc1cc(NCc2ccccn2)nc2ccccc12,.,.,.,.,.,/,/
CCOC(=O)c1ccc(NC(=O)c2cccc(S(=O)(=O)N3CCOCC3)c2)cc1,38,.,.,.,.,.,.
CCOC(=O)c1c(-c2ccccc2)oc2ccc(O)c(CN3CCN(C)CC3)c12,38,.,.,.,.,.,.
Clc1ccc(Nc2ncnc3ccc(Br)cc23)cc1,.,.,.,.,.,/,/
Cc1cc(C)nc(/N=C(\N)Nc2ccc(OCc3ccccc3)cc2)n1,47,.,.,.,.,.,.
CC(=O)c1cnc2cc(C)nn2c1C,.,.,.,.,.,/,/
C=CCn1c(=S)[nH]c2scc(-c3ccc(C)o3)c2c1=O,.,.,.,.,.,/,/
N#Cc1ccc(OCC(=O)NCCc2ccccn2)cc1,.,.,.,.,.,/,/
CCN(CC)S(=O)(=O)c1ccc(NC(=O)c2ccc(N(C)S(C)(=O)=O)cc2)cc1,68,.,.,.,.,.,53
Cc1ccc(-n2nc3c(=O)n(C(C)C(=O)NCCCc4ccccc4)nc(C)c3c2C)cc1 (centres undefined),55,.,.,.,.,.,45
Nc1ccc(-c2ccc(N)c(C(=O)O)c2)cc1C(=O)O,.,.,.,.,.,/,/
CCc1ccc(-c2nc(CN3CCC(C(=O)N4CCN(c5ccccc5)CC4)CC3)c(C)o2)cc1,42,.,.,.,.,.,.
O=C(N/N=C/c1sc(N2CCOCC2)nc1-c1ccccc1)c1cccc(S(=O)(=O)N2CCCC2)c1,38,86,76,.,65,.,67
Cc1cc(/C=C2\SC(=O)N(C)C2=O)c(C)n1-c1ccc(O)cc1,50,.,.,.,.,.,.
COc1ccc(C(CNC(=O)c2ccc(Cl)c(NC(=O)c3cccs3)c2)N2CCCC2)cc1 (centres undefined),.,.,.,.,.,/,/
CC[C@]12c3[nH]c4cc(CCC(=O)N(C)C)ccc4c3CCN1C(=O)[C@@H](CC(=O)NCc1cccc(C(F)(F)F)c1)C[C@@H]2C(=O)N1CCN(C(=O)c2ccco2)CC1,.,.,.,.,.,/,/
Nc1c(C(=O)N/N=C/c2ccc(Cl)cc2)cnn1-c1ccccc1,.,.,.,.,.,/,/
COc1ccc(N(CC(=O)N/N=C/c2ccc(C(=O)O)cc2)S(=O)(=O)c2ccc(NC(C)=O)cc2)cc1,.,.,.,.,.,/,/
CC1(C(=O)NCc2cccnc2)Cc2c(-c3cccc(C(F)(F)F)c3)ccnc2O1 (centres undefined),39,.,.,.,.,.,.
Cc1cc(C(=O)C(=O)NC(C)C)c(C)n1-c1ccc([N+](=O)[O-])cc1,.,.,.,.,.,/,/
Cc1cccc(Cl)c1NC(=O)N1CCCN(c2nc3ccc(Cl)cc3s2)CC1,49,.,.,.,.,.,41
SMILES,COUP-TFII inh,NR5A2 inv ag,SRC3 inh,SRC2 inh,NCOA1 inh,VP16 Luc counter,NR2F2 inh conf
COc1ccc(C2NN=C(c3c[nH]c4ccccc34)C2O)cc1 (centres undefined),.,.,.,.,.,/,/
CC(C)(C)c1ccc(C(=O)Nc2ccc(CN3CCS(=O)(=O)CC3)cc2)cc1,47.4,.,.,.,.,.,.
CCOC(=O)c1cnc(-n2nc(C)cc2C)nc1NC1CCCCC1,76.6,.,.,.,.,.,72.1
COc1ccc(/C=C2/SC(=S)N(CCC(=O)O)C2=O)cc1,45.9,.,.,84.3,.,.,56.0
C#CC(=O)N(c1ccc(OC)c(OC)c1)C(C(=O)NC1CCCC1)c1cccs1 (centres undefined),.,.,.,.,.,/,/
CCOC(=O)c1c(NC(=O)COc2ccccc2F)sc2c1CC(C)(C)NC2(C)C,.,.,.,.,.,/,/
Cc1cc(C)nc(/N=C(\N)Nc2ccc(CC(=O)OC(C)C)cc2)n1,51,.,.,.,.,.,.
Cc1ccccc1OCCn1cc(C(=S)N2CCCC2)c2ccccc21,.,.,.,.,.,/,/
CC(C)(C)c1ccc(-n2ncc3c2CCCC3NC(=O)C2(C(N)=O)CC2)cc1 (centres undefined),65,.,.,.,.,.,60
COc1ccc(-c2cn[nH]c2-c2ccc(OCc3ccc([N+](=O)[O-])cc3)cc2O)cc1OC,38,.,.,.,.,.,.
O=C(Nc1ccc(CN2CCS(=O)(=O)CC2)cc1)c1ccc(F)cc1,.,.,.,.,.,/,/
Cc1cc(C(=O)NC2CCCc3c2cnn3-c2ccc(C(C)(C)C)cc2)nn1C (centres undefined),64,.,.,.,.,.,71
O=C(Nc1ccc(N2CCCCCC2)cc1)c1cccc(S(=O)(=O)N2CCOCC2)c1,46,.,.,.,.,.,38
Cc1oc(-c2ccc(Cl)cc2)nc1CN1CCCC(C(=O)N2CCN(C(=O)c3ccco3)CC2)C1 (centres undefined),74,.,.,.,.,14,63
Cc1nc(N2CCN(c3ccccn3)CC2)c2c(C)c(C(=O)Nc3c(C)cc(Br)cc3C)sc2n1,.,.,.,.,.,/,/
O=C1NC[C@H](CCCCN2C[C@H](Cc3ccc(O)cc3)N(CCC3CCCCC3)C(=O)C2=O)N(CCc2ccccc2)C1=O,.,.,/,.,/,/,/
O=Cc1s/c(=N\S(=O)(=O)c2ccccc2)n(CCCCl)c1Cl,59.9,.,.,.,.,62.4,45.9
Cc1ccc(-n2nc3c(=O)n(C(C)C(=O)NCc4ccccc4Cl)nc(C)c3c2C)cc1 (centres undefined),47,.,.,.,.,.,39
CC(=O)c1ccc(NC(=O)c2ccc(C)c(S(=O)(=O)N3CCOCC3)c2)cc1,.,.,.,.,.,/,/
CC(/C=C1\SC(=O)N(CCCC(=O)O)C1=O)=C\c1ccccc1,91.5,.,.,92.7,.,91.7,100.2
CC1CCc2c(sc(NC(=O)CSc3ncn[nH]3)c2C#N)C1 (centres undefined),85.9,.,.,82.0,.,79.9,84.1
COC(=O)C1=CN(c2ccc(OC)cc2)C=C(C(=O)OC)C1c1ccc([N+](=O)[O-])cc1,.,.,.,.,.,/,/
COc1ccc(OCc2cc(C(=O)N3CCCCCC3)no2)c(Cl)c1,.,.,.,.,.,/,/
CCOC(=O)c1ccc(CNC(=O)C(Cc2c[nH]c3ccccc23)NC(C)=O)o1 (centres undefined),.,.,.,.,.,/,/
